# Bioassay records as filed in PubChem.
# Sampled rows, rich in hits. Any-hit rate of the full collection: about 10%.
# FLuc inh – blocks purified firefly luciferase enzyme activity; AID 1347043; P08659; Potency, µM (doses to about 115 µM), actives largely listed as inhibitors; purified P. pyralis luciferase, luminescence, biochemical; actives 2.5% (n = 76,000); note: nearly all actives have a fitted effect of over 65% in size
#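 Luminescence read by CCD imager after adding enzyme (10nM final) to wells holding compound, titrated in qHTS. Substrates 10uM each D-luciferin and ATP; buffer 50mM Tris acetate pH 7.5, 10mM Mg acetate, Tween-20, BSA.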
# HEK293 tox – HEK 293 cell cytotoxicity | HEK 293 viability, ATP luminescence (CellTiter-Glo), 48-72 h | Potency, µM (doses to about 115 µM), hits mostly inhibitors | actives 6.6% (n = 94,000) | AID 1345083; note: nearly all actives have a fitted effect of over 60% in size
#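 CellTiter-Glo luminescence (cellular ATP) was read after 48 or 72 hr of compound exposure at 37 degree Celsius. Cells were HEK 293 plated at 250 cells/well.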
# hNpr1 antagonist – human Npr1 receptor antagonism; P16066; HEK293 hNpr1 GloSensor cGMP, ANP-stimulated luminescence; Potency, µM (top dose mostly 46.3 µM), usual class: inhibitors; actives 1.6% (n = 76,000); calls by dose curve; note: nearly all actives have a fitted effect of over 60% in size
#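 HEK293 cells stably expressing human Npr1 and cGMP GloSensor pGS-40F, loaded 2 h with 2% GloSensor reagent, given compound 30 min at room temperature. Luminescence read before and 20 min after 0.1 nM hNppA.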
# GPT2 inhibitor – inhibitors of human GPT2 alanine aminotransferase | Q8TD30 | Recombinant GPT2, coupled pyruvate oxidase/HRP Amplex Red fluorescence | Potency, µM (titrated, usually from 57.7 µM), usual class: inhibitors | actives 0.25% (n = 100,000) | AID 1671188; note: nearly all actives have a fitted effect of over 60% in size
#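 Recombinant GPT2 (10ng/uL) with 250uM a-KG and 2mM L-alanine, 30 min at room temperature, in HEPES pH 7.5 buffer. Pyruvate detected by pyruvate oxidase/HRP/Amplex Red fluorescence after 30 min in the dark; AOA (50uM) as positive control.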
# 3T3 cytotox – kills NIH 3T3 cells. NIH 3T3 viability, CellTiter-Glo ATP luminescence, 48-72 h. Potency, µM (doses to about 96.7 µM), usual class: inhibitors. actives 4.3% (n = 94,000). AID 1345082; note: nearly all actives have a fitted effect of over 55% in size
#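 Cytotoxicity is measured as loss of cellular ATP: NIH 3T3 cells (400/well) are exposed to compound for 48 or 72 hr at 37 °C, then CellTiter-Glo luminescence is imaged after 10 min at room temperature.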
# Hits are given with their value; - = inactive; ? = inconclusive; . = no result shown. Unless noted, calls come from the whole dose curve; as a rule, active = well fitted curve in the direction sought with a large enough effect; inconclusive = small, poorly fitted or top-dose-only effect, or another doubt; inactive = no such curve, though single readings can be large; an effect the other way counts as inactive or inconclusive.
SMILES,FLuc inh,HEK293 tox,hNpr1 antagonist,GPT2 inhibitor,3T3 cytotox
COc1ccc(OC)c(S(=O)(=O)NC[C@H]2C[C@@H]3CCN2C[C@@H]3c2cc(-c3ccc(F)cc3)nn2C)c1,-,28.2µM,-,-,?
COC[C@H]1CCCN1C[C@H]1CN2CC[C@H]1C[C@@H]2CNC(=O)Nc1ccsc1,-,?,-,-,?
Cc1nc(-c2ccco2)cc([C@H]2CN3CC[C@H]2C[C@@H]3CNS(=O)(=O)c2cccs2)n1,-,?,-,-,?
Fc1cnccc1CN1CC[C@@H]2CN(Cc3ccccc3)[C@@H]2C1,.,-,.,-,-
Cc1cc(S(=O)(=O)N2[C@H]3CC[C@@H]2c2cnc(-c4ccccc4)nc2C3)ccc1F,-,-,-,-,-
CN(C)CCc1c[nH]c2cccc(O)c12,.,.,.,10µM,.
CCN(CC)C[C@H]1CN2CC[C@H]1C[C@@H]2CNS(=O)(=O)c1ccc(Cl)cc1,-,?,-,-,70.8µM
C/C=C(\C)C(=O)O[C@@H]1[C@@H](C)[C@]2(O)C3C=C(C)C(=O)[C@@]3(O)CC(CO)=C[C@H]2C2C(C)(C)[C@@]21OC(=O)C(C)CC (stereo partly drawn),.,.,.,-,.
CC[C@H]1CN2CC[C@H]1C[C@@H]2CNC(=O)Nc1cccc(C#N)c1,-,?,-,-,-
C#CCN(C)C[C@H]1CN2CC[C@H]1C[C@@H]2CNS(=O)(=O)c1ccc(C)cc1,-,-,-,-,-
CN1CCN(C(=O)Cc2c[nH]c3ncc(-c4cccc(O)c4)cc23)CC1,?,-,-,-,89.1µM
CN1Cc2ccccc2-n2ccnc2C12CCN(C(=O)c1cccc(C(F)(F)F)c1)CC2,-,?,-,-,-
COc1ccc(-c2cc([C@H]3CN4CC[C@H]3C[C@@H]4CNC(=O)c3cccs3)nc(C)n2)cc1OC,-,?,-,-,?
CSc1cccc(NC(=O)NC[C@H]2C[C@@H]3CCN2C[C@@H]3CN2CCC(Cc3ccccc3)CC2)c1,-,?,-,-,25.1µM
O=C(NC[C@H]1C[C@@H]2CCN1C[C@@H]2CN1CCC(Cc2ccccc2)CC1)Nc1ccccc1,-,31.6µM,-,-,?
O=C1NC2(CCCN(Cc3ccncc3)C2)COc2ccccc21 (stereo not drawn),-,70.8µM,-,-,31.6µM
CN1CCN(C(=O)Cc2c[nH]c3ncc(-c4ccsc4)cc23)CC1,?,-,-,-,89.1µM
C=C[C@H]1CN2CC[C@H]1C[C@@H]2CNC(=O)Nc1cccc(C(F)(F)F)c1,-,100µM,-,-,?
CN1CCN(C[C@H]2CN3CC[C@H]2C[C@@H]3CNC(=O)Nc2ccccc2)CC1,-,-,-,-,?
COc1ccc(C(=O)NC[C@H]2C[C@@H]3CCN2C[C@@H]3c2cc(-c3ccc(F)cc3)nn2C)cc1,-,?,-,-,?
O=C(C1CCCC1)N1CCC(C(=O)O)(c2ccccc2)CC1,.,-,.,-,-
C=C[C@H]1CN2CC[C@H]1C[C@@H]2CNC(=O)Nc1ccc(C(C)(C)C)cc1,-,31.6µM,-,-,35.5µM
COc1ccc(-c2cc([C@H]3CN4CC[C@H]3C[C@@H]4CNC(=O)NC3CCCCC3)n(C)n2)cc1,-,?,-,-,89.1µM
COc1ccc(-c2cc([C@H]3CN4CC[C@H]3C[C@@H]4CNC(=O)Nc3cccc4ccccc34)n(C)n2)cc1OC,-,44.7µM,-,-,?
CC(C)NC(=O)NC[C@H]1C[C@@H]2CCN1C[C@@H]2CN1CCN(c2ccccc2)CC1,-,-,-,-,-
CC(C)NC(=O)NC[C@H]1C[C@@H]2CCN1C[C@@H]2CN1CCC(Cc2ccccc2)CC1,-,50.1µM,-,-,?
CC[C@H]1CN2CC[C@H]1C[C@@H]2CNC(=S)Nc1ccc(N(C)C)cc1,-,?,-,8.91µM,-
CC[C@H]1CN2CC[C@H]1C[C@@H]2CNC(=O)Nc1ccc(C(C)(C)C)cc1,-,70.8µM,-,-,?
COc1ccccc1N1CCN(C[C@H]2CN3CC[C@H]2C[C@@H]3CNC(=O)Nc2cccc(SC)c2)CC1,-,?,-,-,?
Cn1nc(-c2ccc(F)cc2)cc1[C@H]1CN2CC[C@H]1C[C@@H]2CNC(=O)c1cccs1,-,44.7µM,-,?,56.2µM
